Data taken from PubChem BioAssay (NCATS).
Records with an inconclusive call do not appear. A number with no mark means an inactive call. Calls of active or inactive are those of the source. Calls follow the shape of the dose curve; as a rule, active = well fitted inhibition curve with a large enough effect; inconclusive = small, poorly fitted or top-dose-only effect; inactive = no such curve, though single readings can be large or run the other way.

These molecules were tested against Retinaldehyde dehydrogenase 3 (Homo sapiens) (UniProt P47895) (assay: qHTS for Inhibitors of the Aldehyde Dehydrogenase Family (ALDH1A3) Primary screen (AID 2061315;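 also: plate controls were DMSO vehicle for no effect and reference inhibitor for full effect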)). Settings: ALDH inhibition qHTS; series mostly up to 56 µM; activity change, negative = inhibition: at the top concentration.

First: Cc1cc(NC(=O)Nc2nnc(-c3ccncc3)s2)ccc1Br
Second: Cc1cc(NS(=O)(=O)c2ccc(Nc3nc(-c4ccc(C)c(C)c4)cs3)cc2)no1
The “activity change, negative = inhibition” value of the first is lower: -26.4% for the first, 25.3% for the second.

Going from Nc1cc(S(=O)(=O)N2CCN(S(=O)(=O)c3ccc4c(c3)OCCO4)CC2)ccn1 to CN1CCN(C(=O)c2cccc(-c3ccc(CNc4ccc(N5CCN(C(=O)OC(C)(C)C)CC5)cc4)o3)c2)CC1, the “activity change, negative = inhibition” value rises from 4.66% to 8.45%.

First: N#CNC(=O)c1ccc(-n2cccc2/C=C2\NC(=O)N(CC(=O)Nc3ccc(F)cc3)C2=O)cc1
Second: CC(=O)Nc1cccc(OCc2cccc(C3Nc4ccccc4C(=O)N3Cc3ccco3)c2)c1 (configuration not stated)
The “activity change, negative = inhibition” value of the first is higher: 6.95% for the first, -28.5% for the second.

Compared with Cc1ccsc1CN(C)c1ncnc2ccc(-c3oc(-c4ccccc4)nc3C)cc12, Cc1ccc(CNc2ncnc3ccc(-c4oc(-c5ccccc5)nc4C)cc23)o1 is higher in “activity change, negative = inhibition” value: -14.9% for the first, 20.7% for the second.

Compared with CCn1cnc2c(Nc3ccc(CC(=O)N=C(N)N)cc3)nc(C#N)nc21, C[C@@H](CO)Nc1cc2c(cc1[S+](=O)([O-])Nc1ccc(Cl)c(Cl)c1)CCC(=O)N2 is lower in “activity change, negative = inhibition” value: 3.28% for the first, -5.98% for the second.

For Cc1ccc(S(=O)(=O)Nc2cnccc2C(=O)Nc2nc(-c3ccco3)cs2)cc1, the “activity change, negative = inhibition” value was -5.42%.

First: COc1cc(O)c(C(CC(=O)N2C[C@H](C)C[C@H](C)C2)c2ccc3c(c2)OCO3)c(OC)c1 (some centres not stated)
Second: O=C1Cc2cc(S(=O)(=O)N3CCN(c4ccc(Cl)cc4)CC3)ccc2N1
The “activity change, negative = inhibition” value of the first is higher: 5.57% [at 114 µM] for the first, -7.11% [at 114 µM] for the second.

With Cc1ccc(CNc2ncnc3ccc(-c4ccc([C@@H](C)O)o4)cc23)o1 the Potency was “inactive”.

The molecules below were run against Aldehyde dehydrogenase 1A1 (Homo sapiens) (UniProt P00352) (assay: qHTS for Inhibitors of the Aldehyde Dehydrogenase Family (ALDH1A1) Confirmatory screens (AID 2061316; also: nearly all actives have a fitted effect of over 65% in size; also: potency is read from the fitted curve at half-maximal effect; as to activity change, negative = inhibition: % is scaled to controls: 0 for no effect and ±100 for the full control effect)). Settings: ALDH inhibition qHTS; series mostly up to 47.3 µM; activity change, negative = inhibition: at the top concentration.

With Cc1cc(NC(=O)Nc2nnc(-c3ccncc3)s2)ccc1Br the Potency was 12.7 µM (active).
CC(=O)N1CCN(c2ccc(NCc3ccco3)cc2)CC1 was tested, and the Potency was 7.98 µM (active).
For N#Cc1ccc(-c2ccc(CNc3ccc(N4CCOCC4)cc3)cn2)cc1, the Potency was 4.49 µM (active).
With CN(C)c1ccc(-c2csc(N3CCC(C(N)=O)CC3)n2)cc1 the Potency was 8.96 µM (active).
CC(=O)Nc1cccc(OCc2cccc(C3Nc4ccccc4C(=O)N3Cc3ccco3)c2)c1 (configuration not stated) was tested, and the Potency was 7.12 µM (active).
With COc1cccc(-c2cccc(C(=O)N3CCN(C(=O)c4ccc(C)cc4)CC3)c2)c1 the Potency was 8.14 µM (active).
With CC(=O)N1CCN(c2ccc(NCc3ccc(Br)o3)cc2)CC1 the Potency was 10.1 µM (active).
In the case of Cc1ccc(CNc2ncnc3ccc(-c4ccc([C@@H](C)O)o4)cc23)o1, the Potency is reported as 11.3 µM (active).
O=C(Nc1ncc(Cc2ccc(C(F)(F)F)cc2)s1)c1ccc(-c2ccccc2[N+](=O)[O-])o1 was tested, and the Potency was 6.34 µM (active).
Oc1cc2c(cc1CN1CCN(c3ncccn3)CC1)OCO2 was tested, and the Potency was 5.65 µM (active).
For Cc1ccc(S(=O)(=O)Nc2cnccc2C(=O)Nc2nc(-c3ccco3)cs2)cc1, the Potency was 0.798 µM (active).
COc1ccc(-c2nc3ccccc3c(=O)n2Cc2ccccc2)cc1CNc1ccc(NC(C)=O)cc1 was tested, and the Potency was 11.3 µM (active).

First: N#CNC(=O)c1ccc(-n2cccc2/C=C2\NC(=O)N(CC(=O)Nc3ccc(F)cc3)C2=O)cc1
Second: Cc1ccc(C(=O)NCC(c2ccc3c(c2)OCO3)N2CCN(c3ccc(F)cc3)CC2)cc1 (configuration not stated)
The “activity change, negative = inhibition” value of the first is higher: 0.85% for the first, -20.7% for the second.

Compared with COc1ccc(Cl)cc1C(=O)NCc1nnc2cc(-c3nc(C)no3)ccn12, Cc1cccc(C(=O)NCc2nnc3cc(-c4nc(C)no4)ccn23)c1 is lower in “activity change, negative = inhibition” value: -7.68% for the first, -25.3% for the second.

First: O=C(CCC1CCCN(S(=O)(=O)c2ccccc2F)C1)NCCCN1CCOCC1 (configuration not stated)
Second: O=C(NCC(=O)N1CCN(Cc2ccccc2)CC1)c1cccc(-c2ccsc2)c1
The “activity change, negative = inhibition” value of the first is higher: 2.28% for the first, -24.9% for the second.

Going from COc1ccc2c(c1)c(C(=O)CN(C)C)c(C)n2C to CCN(CC)CC(=O)c1c(C)n(C)c2ccc(OC)cc12, the “activity change, negative = inhibition” value rises from -1.27% to 1.54%.

Compared with COc1ccc(-n2c(C)c(C(C)=O)c3cc(OC(=O)c4ccc(C)cc4)ccc32)cc1, COc1ccc(-n2c(C)c(C(C)=O)c3cc(OC(=O)COc4ccccc4)ccc32)cc1 is lower in “activity change, negative = inhibition” value: 5.56% for the first, 3.29% for the second.

Compared with CC(=O)c1c(C)n(-c2cccc(Cl)c2)c2ccc(OC(=O)c3ccccc3)cc12, CC(=O)c1c(C)n(-c2cccc(C)c2)c2ccc(OC(=O)COc3ccccc3)cc12 is higher in “activity change, negative = inhibition” value: 6.38% for the first, 7.76% for the second.

Going from CC(=O)c1c(C)n(-c2ccc(Cl)cc2)c2ccc(OC(=O)COc3ccccc3)cc12 to CCOC(=O)c1c(C)n(-c2ccc(OC)cc2)c2ccc(OC(=O)COc3ccccc3)cc12, the “activity change, negative = inhibition” value rises from 3.92% to 5.97%.

Going from CCn1cnc2c(Nc3ccc(CC(=O)N=C(N)N)cc3)nc(C#N)nc21 to CCOC(=O)c1c(C)n(-c2ccccc2)c2ccc(OC(=O)c3ccccc3)cc12, the “activity change, negative = inhibition” value rises from -9.41% to 2.26%.

With C[C@@H](CO)Nc1cc2c(cc1[S+](=O)([O-])Nc1ccc(Cl)c(Cl)c1)CCC(=O)N2 the “activity change, negative = inhibition” value was -13.5%.

First: Cc1cc(C)cc(-c2ccc(C=O)cc2)c1
Second: Cc1cc(C)cc(-c2ccccc2C=O)c1
The “activity change, negative = inhibition” value of the first is lower: 7.81% [at 86.7 µM] for the first, 8.59% [at 86.7 µM] for the second.

For Cc1cccc(-c2ccccc2C=O)c1, the “activity change, negative = inhibition” value was 6.78% [at 86.7 µM].

Cc1ccc(-c2ccccc2C=O)c(C)c1 was tested, and the “activity change, negative = inhibition” value was 8.13% [at 99.6 µM].
